The results in this text go back to PubChem BioAssay (EPA / NIEHS).

SMILES strings stand for the structures. Activity calls are given as the source filed them. Rule for the calls: active = hit-call score of the fitted dose curve at least 0.9, where 1 is the maximum; inactive = score below 0.9.

Read-out in test [1]: Interleukin-1 alpha (IL1a), IL1A (gene 3552)
The test is described as follows: BSK_KF3CT_IL1a: BioMAP Diversity Plus: KF3CT Assay for Interleukin-1 alpha (IL1a) Biomarker Activity (AID 2283070). As to conditions: primary human keratinocytes with fibroblasts; actives raise or lower the signal. The procedure, abridged: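 Readout is IL-1a level by ELISA, compared bidirectionally with DMSO as baseline. Cells: human keratinocytes co-cultured with foreskin fibroblasts, harvested 24 h post-dose.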

Read-out in test [2]: TIMP metallopeptidase inhibitor 2 (TIMP2), TIMP2 (gene 7077)
The test is described as follows: BSK_KF3CT_TIMP2: BioMAP Diversity Plus: KF3CT Assay for TIMP metallopeptidase inhibitor 2 (TIMP2) Biomarker Activity (AID 2283071). Particulars: primary human keratinocytes with fibroblasts; actives raise or lower the signal. The procedure, abridged: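 TIMP-2 measured by ELISA at 24 h in human keratinocyte/fibroblast primary co-cultures exposed to chemicals. Both increases and decreases were fitted against DMSO. Parallel cultures were stained with SRB for total protein as an overt-cytotoxicity check.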

Read-out in test [3]: Transforming growth factor beta 1 (TGFb1), TGFB1 (gene 7040)
The test is described as follows: BSK_KF3CT_TGFb1: BioMAP Diversity Plus: KF3CT Assay for Transforming growth factor beta 1 (TGFb1) Biomarker Activity (AID 2283072). As to conditions: primary human keratinocytes with fibroblasts; actives raise or lower the signal. The procedure, abridged:
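ELISA quantifies TGF-b1 at 24 h post-dose in a primary human skin co-culture of keratinocytes and fibroblasts, with gain or loss judged against DMSO. Parallel SRB total-protein staining flags overt cytotoxicity.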

Read-out in test [4]: C-C motif chemokine 2 (Homo sapiens) (UniProt P13500)
The test is described as follows: BSK_KF3CT_MCP1: BioMAP Diversity Plus: KF3CT Assay for Monocyte Chemoattractant Protein 1 (MCP1/CCL2) Biomarker Activity (AID 2283073). As to conditions: primary human keratinocytes with fibroblasts; actives raise or lower the signal. The method, boiled down:
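Keratinocytes and foreskin fibroblasts were co-cultured, dosed with chemical, and sampled 24 h later. MCP-1 was quantified by ELISA, and the endpoint was analyzed with bidirectional fitting using DMSO as negative control.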

Read-out in test [5]: Matrix Metallopeptidase 9 (MMP9), MMP9 (gene 4318)
The test is described as follows: BSK_KF3CT_MMP9: BioMAP Diversity Plus: KF3CT Assay for Matrix Metallopeptidase 9 (MMP9) Biomarker Activity (AID 2283074). As to conditions: primary human keratinocytes with fibroblasts; actives raise or lower the signal. The procedure, abridged: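 Values come from bidirectional fitting relative to DMSO of MMP-9 levels, which were measured by ELISA. Measurements were taken 24 h after chemical dosing of a keratinocyte and foreskin fibroblast co-culture.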

Read-out in test [6]: urokinase plasminogen activator (uPA), PLAU (gene 5328)
The test can be described thus: BSK_KF3CT_uPA: BioMAP Diversity Plus: KF3CT Assay for urokinase plasminogen activator (uPA) Biomarker Activity (AID 2283075). Particulars: primary human keratinocytes with fibroblasts; actives raise or lower the signal. The procedure, abridged:
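Values derive from bidirectional fitting against DMSO controls. Keratinocyte/foreskin fibroblast co-cultures received chemical; 24 h later uPA was detected by ELISA, with SRB total-protein staining in parallel wells for overt cytotoxicity.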

Read-out in another test: CD40, CD40 (gene 958)
The test is described as follows: BSK_LPS_CD40: BioMAP Diversity Plus: LPS Assay for CD40 Biomarker Activity (AID 2283076). Particulars: primary human HUVEC with PBMC; actives raise or lower the signal. The procedure, abridged: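 CD40 signal, measured by ELISA, is fitted in both directions relative to DMSO vehicle. The system is an LPS-driven human vascular primary co-culture of endothelial cells and PBMC, sampled 24 h after compound addition.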

Read-out in test [7]: E-selectin (Homo sapiens) (UniProt P16581)
The test is described as follows: BSK_LPS_Eselectin: BioMAP Diversity Plus: LPS Assay for Eselectin Biomarker Activity (AID 2283077). As to conditions: primary human HUVEC with PBMC; actives raise or lower the signal. The method, boiled down: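 Signal of E-selectin, detected by ELISA, served as the endpoint; cells were umbilical vein endothelium with PBMC, read 24 h after treatment. DMSO defined baseline, and both increases and decreases were fitted.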

Read-out in test [8]: Interleukin-8 (IL8), CXCL8 (gene 3576)
The test is described as follows: BSK_LPS_IL8: BioMAP Diversity Plus: LPS Assay for Interleukin-8 (IL8) Biomarker Activity (AID 2283078). Particulars: primary human HUVEC with PBMC; actives raise or lower the signal. The procedure, abridged:
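Endothelial cells and PBMC from human donors are co-cultured, treated with chemicals and LPS, then assayed for IL-8 by ELISA after 24 h. Parallel SRB staining (0.1% SRB after 10% TCA fixation, 560 nm) flags cytotoxicity.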

Test [9] is described as follows: BSK_LPS_SRB: Viability Assessment in the BioMAP Diversity Plus: LPS Assay (AID 2283079).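 Note: total protein by sulforhodamine B absorbance as a cytotoxicity measure; measured one day after compound addition; fitted in both directions against DMSO so loss or gain of signal counts.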 Particulars: primary human HUVEC with PBMC. The procedure, abridged: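 Overt cytotoxicity was gauged by sulforhodamine B total-protein staining in a primary human vascular endothelial and mononuclear cell co-culture 24 h post-dosing. Activity was fitted in both directions relative to DMSO.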

Read-out in test [10]: Interleukin-1 alpha (IL1a), IL1A (gene 3552)
The test can be described thus: BSK_LPS_IL1a: BioMAP Diversity Plus: LPS Assay for Interleukin-1 alpha (IL1a) Biomarker Activity (AID 2283080). Particulars: primary human HUVEC with PBMC; actives raise or lower the signal. The method, boiled down:
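Measured: IL-1 alpha via ELISA at 24 h in LPS-activated human umbilical vein endothelium–PBMC co-culture. Baseline: DMSO, bidirectional fitting.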

Read-out in test [11]: Monocyte Chemoattractant Protein-1 (MCP1), CCL2 (gene 6347)
The test is described as follows: BSK_LPS_MCP1: BioMAP Diversity Plus: LPS Assay for Monocyte Chemoattractant Protein-1 (MCP1) Biomarker Activity (AID 2283081).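 For AC50: secreted MCP-1 protein quantified by ELISA in culture supernatant.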 As to conditions: primary human HUVEC with PBMC; actives raise or lower the signal. The procedure, abridged: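 LPS-stimulated HUVEC/PBMC co-culture; chemical, 24 h; MCP-1 by ELISA; bidirectional fit vs DMSO; cytotoxicity via SRB (0.1% stain, 10% TCA fix, 560 nm) in parallel wells.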

Test [12] in a line: BSK_LPS_PGE2: BioMAP Diversity Plus: LPS Assay for Prostaglandin E2 (PGE2) Biomarker Activity (AID 2283082).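 For AC50: secreted prostaglandin E2 measured by ELISA in LPS-stimulated co-culture.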 As to conditions: primary human HUVEC with PBMC; actives raise or lower the signal. The method, boiled down:
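PGE2 release measured by ELISA in an LPS-activated co-culture of human umbilical vein endothelial cells and peripheral blood mononuclear cells, read at 24 h post-dosing. DMSO served as baseline for bidirectional curve fitting.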

Read-out in test [13]: Macrophage colony-stimulating factor (MCSF), CSF1 (gene 1435)
The test is described as follows: BSK_LPS_MCSF: BioMAP Diversity Plus: LPS Assay for Macrophage colony-stimulating factor (MCSF) Biomarker Activity (AID 2283083). Particulars: primary human HUVEC with PBMC; actives raise or lower the signal. The method, boiled down: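 Compound is added to a human vascular primary co-culture of umbilical vein endothelium and blood mononuclear cells. After 24 h, M-CSF is quantified by ELISA. Signal changes are fitted in both directions against DMSO.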

Read-out in test [14]: Tissue Factor, F3 (gene 2152)
The test can be described thus: BSK_LPS_TissueFactor: BioMAP Diversity Plus: LPS Assay for Tissue Factor Biomarker Activity (AID 2283084). As to conditions: primary human HUVEC with PBMC; actives raise or lower the signal. The method, boiled down: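 In this co-culture system of umbilical vein endothelium with PBMC, stimulated with LPS, cell-surface CD142 is detected by ELISA at 24 h. Endpoint values derive from bidirectional fitting, DMSO serving as baseline.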

Read-out in test [15]: Tumor necrosis factor (Homo sapiens) (UniProt P01375)
The test is described as follows: BSK_LPS_TNFa: BioMAP Diversity Plus: LPS Assay for Tumour Necrosis Factor alpha (TNFa) Biomarker Activity (AID 2283085).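 For AC50: TNFa protein level quantified by ELISA in the co-culture.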 Particulars: primary human HUVEC with PBMC; actives raise or lower the signal. The procedure, abridged:
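TNFa was quantified by ELISA in LPS-activated co-cultures of human endothelial cells and PBMC, 24 h post-dosing. Both increases and decreases versus DMSO were fitted.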

Read-out in test [16]: Vascular cell adhesion molecule 1 (VCAM1), VCAM1 (gene 7412)
The test is described as follows: BSK_LPS_VCAM1: BioMAP Diversity Plus: LPS Assay for Vascular cell adhesion molecule 1 (VCAM1) Biomarker Activity (AID 2283086). Particulars: primary human HUVEC with PBMC; actives raise or lower the signal. The procedure, abridged: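 VCAM-1 quantified by ELISA in an LPS-activated co-culture of human endothelial cells and peripheral blood mononuclear cells, read 24 h post-treatment. Fitted in both directions versus DMSO; parallel SRB staining flags overt cytotoxicity.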

Read-out in a further test: CD38, CD38 (gene 952)
The test is described as follows: BSK_SAg_CD38: BioMAP Diversity Plus: SAg Assay for CD38 Biomarker Activity (AID 2283087). As to conditions: primary human HUVEC with PBMC; actives raise or lower the signal. The method, boiled down: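 CD38 quantified by ELISA (fluorescence) in a superantigen-activated endothelial cell–PBMC co-culture at 24 h post-dose. Activity fitted in both directions relative to DMSO; parallel SRB and Alamar Blue cytotoxicity read-outs.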

Read-out in another test: CD69, CD69 (gene 969)
The test can be described thus: BSK_SAg_CD69: BioMAP Diversity Plus: SAg Assay for CD69 Biomarker Activity (AID 2283089).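 For AC50: cell surface CD69 protein quantified by ELISA with fluorescence detection.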 As to conditions: primary human HUVEC with PBMC; actives raise or lower the signal. The method, boiled down:
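HUVEC co-cultured with PBMC were dosed with chemical, and CD69 was measured by ELISA with fluorescence read-out 24 h later. Bidirectional curve fitting used DMSO as negative control and activity baseline.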

Sequence of E-selectin (Homo sapiens) (P16581 whole entry, looked up): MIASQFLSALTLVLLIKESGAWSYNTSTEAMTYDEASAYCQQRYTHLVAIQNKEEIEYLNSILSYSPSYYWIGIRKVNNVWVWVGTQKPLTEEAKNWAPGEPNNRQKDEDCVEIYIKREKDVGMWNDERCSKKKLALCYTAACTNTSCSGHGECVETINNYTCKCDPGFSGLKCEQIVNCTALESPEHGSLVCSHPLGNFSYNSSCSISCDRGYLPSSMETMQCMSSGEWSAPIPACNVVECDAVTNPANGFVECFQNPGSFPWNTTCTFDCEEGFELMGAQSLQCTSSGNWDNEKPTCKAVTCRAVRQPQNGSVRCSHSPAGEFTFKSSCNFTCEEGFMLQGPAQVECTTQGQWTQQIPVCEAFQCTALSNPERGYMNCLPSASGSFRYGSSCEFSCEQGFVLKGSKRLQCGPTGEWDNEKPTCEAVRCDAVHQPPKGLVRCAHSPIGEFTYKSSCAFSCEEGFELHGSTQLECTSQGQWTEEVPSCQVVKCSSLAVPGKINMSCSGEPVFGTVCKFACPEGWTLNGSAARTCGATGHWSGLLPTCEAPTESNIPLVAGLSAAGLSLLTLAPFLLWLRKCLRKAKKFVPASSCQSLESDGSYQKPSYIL
Sequence of Tumor necrosis factor (Homo sapiens) (P01375 whole entry, looked up): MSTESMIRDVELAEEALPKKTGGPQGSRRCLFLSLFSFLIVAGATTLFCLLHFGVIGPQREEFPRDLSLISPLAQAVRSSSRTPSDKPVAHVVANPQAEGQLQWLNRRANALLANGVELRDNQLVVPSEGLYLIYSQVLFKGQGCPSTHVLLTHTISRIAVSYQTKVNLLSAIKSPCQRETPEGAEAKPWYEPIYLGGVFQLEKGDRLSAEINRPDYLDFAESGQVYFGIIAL

Take `Cc1nn(-c2cc(NS(C)(=O)=O)c(Cl)cc2Cl)c(=O)n1C(F)F`: the outcome in test [1], in test [2], in [3], in test [4], in test [5] and in [6] was inactive. The outcome with CD40, CD40 (gene 958) was “inactive”; in test [7], “inactive”; in test [8], “inactive”; in [9], “inactive”; in test [10], “inactive”; in test [11], “inactive”. Besides, the outcome was “inactive” in [12]; “inactive” in test [13]; “inactive” in [14]; “inactive” in [15]; “inactive” in test [16]; “inactive” with CD38, CD38 (gene 952). Besides, the outcome with CD69, CD69 (gene 969) was inactive.

On to `CCOP(=O)(NC(C)C)Oc1ccc(SC)c(C)c1` (stereo not given), for which the outcome in test [1], in test [2], in test [3], in test [4], in test [5] and in test [6] was inactive. Further, the outcome with CD40, CD40 (gene 958) was “inactive”; in [7], “inactive”; in test [8], “inactive”; in test [9] it was “inactive”; in test [10] it was “inactive”; in test [11] it was “inactive”. Besides, the outcome in [12] was “inactive”; in test [13], “inactive”; in [14], “inactive”; in [15], “inactive”; in [16], “inactive”; in the test with CD38, CD38 (gene 952), “inactive”. Also, in the test with CD69, CD69 (gene 969), the outcome was inactive.

Take `CCCCSP(=O)(SCCCC)SCCCC`: the result in test [1], in test [2], in [3], in test [4], in [5] and in [6] was inactive. For the same compound, the result in [10], in test [13] and in [14] was inactive. Further, the AC50 (commonly the midpoint of the concentration-response curve, whichever way the signal moves) in the test with CD40, CD40 (gene 958) was 31.8 µM (active); in test [7], 32.6 µM (active); in test [8] it was 27.1 µM (active); in [9] it was 16 µM (active); in test [11] it was 20 µM (active); in [12], 29.7 µM (active). For the same compound, the AC50 is 32.5 µM (active) in test [15]; 31.1 µM (active) in test [16]; 20 µM (active) with CD38, CD38 (gene 952); 31.5 µM (active) in the test with CD69, CD69 (gene 969).

On to `COc1cccc(C(=O)NN(C(=O)c2cc(C)cc(C)c2)C(C)(C)C)c1C`, for which the outcome in test [1], in test [2], in test [3], in test [4], in [5] and in [6] was inactive. The outcome was “inactive” with CD40, CD40 (gene 958); “inactive” in test [7]; “inactive” in test [8]; “inactive” in test [9]; “inactive” in [10]; “inactive” in [11]. The outcome in test [12] was “inactive”; in [13] it was “inactive”; in [14], “inactive”; in test [15], “inactive”; in [16], “inactive”; in the test with CD38, CD38 (gene 952) it was “inactive”. Further, the outcome in the test with CD69, CD69 (gene 969) was inactive.

For the compound `CC(C1CC1)C(O)(Cn1cncn1)c1ccc(Cl)cc1` (stereo not given), the result in test [1], in test [2], in test [3], in [4], in test [5] and in test [6] was inactive. In addition, the outcome with CD40, CD40 (gene 958) is “inactive”; in test [7] it was “inactive”; in [8], “inactive”; in test [9] it was “inactive”; in [10] it was “inactive”; in test [11] it was “inactive”. Also, the outcome in test [12] is “inactive”; in test [13], “inactive”; in test [14], “inactive”; in [16] it was “inactive”; with CD38, CD38 (gene 952), “inactive”; with CD69, CD69 (gene 969), “inactive”. The AC50 in [15] was 4.36 µM (active).
